# Results from the supplement of paper PMC6992640.
# ± gives the standard deviation of the averaged measurements.
# How the values were obtained:
# Experiment in all cases: cell viability (% of vehicle); higher = less cytotoxic
# Settings in all cases: 10 µM; 72 h
# [1] = test system: HCI01 (cells of a triple-negative basal-like breast cancer xenograft)
# [2] = test system: HCI03 (cells of an ER-positive luminal breast cancer xenograft)
# [3] = test system: HCI09 (cells of a triple-negative luminal androgen receptor type breast cancer xenograft)
# [4] = test system: HCI11 (cells of an ER-positive luminal breast cancer xenograft)
# [5] = test system: HCI13 (cells of an ER-positive luminal breast cancer xenograft)
# [6] = test system: HCI16 (cells of a triple-negative basal-like breast cancer xenograft)
# [7] = test system: UCD52 (cells of a triple-negative basal-like breast cancer xenograft)
# [8] = test system: WHIM2 (cells of a triple-negative basal-like breast cancer xenograft)
# [9] = test system: WHIM30 (cells of a triple-negative basal-like breast cancer xenograft)
# 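Further: PDX cells carrying CMV promoter-driven luciferase, viability read as total photon flux per second by IVIS imaging following D-luciferin, vehicle control 0.1% DMSO.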
structure (smiles),measurement,setting,value
Cl.c1ccc(CC2=NCCN2)cc1 [Tolazoline HCl],cell viability,[1],94.2 ± 1.9
same,cell viability,[2],100
same,cell viability,[3],92 ± 13
same,cell viability,[4],91.4
same,cell viability,[5],118 ± 8.5
same,cell viability,[6],115
same,cell viability,[7],92.7 ± 2.9
same,cell viability,[8],105 ± 5.3
same,cell viability,[9],87.3 ± 5
Cc1cn(-c2cc(/N=C(\O)c3ccc(C)c(Nc4nccc(-c5cnccn5)n4)c3)cc(C(F)(F)F)c2)cn1 [Radotinib(IY-5511)],cell viability,[1],89.5 ± 3.2
same,cell viability,[2],142
same,cell viability,[3],92.6 ± 13
same,cell viability,[4],92.9
same,cell viability,[5],80.9 ± 9.7
same,cell viability,[6],107
same,cell viability,[7],102 ± 10
same,cell viability,[8],100 ± 12
same,cell viability,[9],104 ± 27
O=C(O)c1cccnc1 [Nicotinic Acid],cell viability,[1],97.2 ± 15
same,cell viability,[2],119
same,cell viability,[3],100 ± 20
same,cell viability,[4],87.3
same,cell viability,[5],112 ± 18
same,cell viability,[6],98.5
same,cell viability,[7],92.8 ± 2.8
same,cell viability,[8],84.3 ± 10
same,cell viability,[9],143.6 ± 0.45
FC(F)(F)c1ccc(CNc2ccc(Cc3c[nH]c4ncc(Cl)cc34)cn2)cn1 [Pexidartinib (PLX3397)],cell viability,[1],100 ± 1.4
same,cell viability,[2],139
same,cell viability,[3],73.6 ± 3.9
same,cell viability,[4],91.3
same,cell viability,[5],96.9 ± 7.1
same,cell viability,[6],116
same,cell viability,[7],97.4 ± 16
same,cell viability,[8],96.5 ± 8.4
same,cell viability,[9],86 ± 11
Cc1ccc(NC(=O)C2(c3ccc4c(c3)OC(F)(F)O4)CC2)nc1-c1cccc(C(=O)O)c1,cell viability,[1],104 ± 31
same,cell viability,[2],89.5
same,cell viability,[3],78.15 ± 0.74
same,cell viability,[4],101
same,cell viability,[5],66 ± 2.5
same,cell viability,[6],103
same,cell viability,[7],86.82 ± 0.29
same,cell viability,[8],92.4 ± 28
same,cell viability,[9],157 ± 13
O=C1NC(=O)C(c2ccccc2)(c2ccccc2)N1 [Phenytoin],cell viability,[1],106 ± 8.9
same,cell viability,[2],151
same,cell viability,[3],105.6 ± 0.89
same,cell viability,[4],108
same,cell viability,[5],113 ± 16
same,cell viability,[6],129
same,cell viability,[7],99 ± 5.9
same,cell viability,[8],118 ± 16
same,cell viability,[9],160 ± 25
CCOC(=O)n1ccn(C)c1=S [Carbimazole],cell viability,[1],90.9 ± 7.9
same,cell viability,[2],145
same,cell viability,[3],95 ± 11
same,cell viability,[4],93.4
same,cell viability,[5],66.4 ± 18
same,cell viability,[6],101
same,cell viability,[7],95.5 ± 7.5
same,cell viability,[8],104 ± 30
same,cell viability,[9],135 ± 11
CON=C(C(=O)NC1C(=O)N2C(C(=O)O)=C(CSC(=O)c3ccco3)CSC12)c1csc(N)n1.Cl (stereo not given) [Ceftiofur HCl],cell viability,[1],90.2 ± 12
same,cell viability,[2],132
same,cell viability,[3],95.9 ± 8.5
same,cell viability,[4],100
same,cell viability,[5],56.9 ± 2.3
same,cell viability,[6],103
same,cell viability,[7],103 ± 12
same,cell viability,[8],104 ± 10
same,cell viability,[9],111 ± 14
COc1cc(NS(=O)(=O)c2ccc(N)cc2)nc(OC)n1 [Sulfadimethoxine],cell viability,[1],91.8 ± 17
same,cell viability,[2],155
same,cell viability,[3],103 ± 14
same,cell viability,[4],103
same,cell viability,[5],116 ± 1.2
same,cell viability,[6],118
same,cell viability,[7],112 ± 5.2
same,cell viability,[8],86.1 ± 9.4
same,cell viability,[9],172 ± 27
CN(C)CCC(c1ccccc1)c1ccccn1.O=C(O)C=CC(=O)O (stereo not given) [Pheniramine Maleate],cell viability,[1],111 ± 10
same,cell viability,[2],123
same,cell viability,[3],108 ± 34
same,cell viability,[4],101
same,cell viability,[5],94.008 ± 0.0093
same,cell viability,[6],132
same,cell viability,[7],117 ± 27
same,cell viability,[8],97.8 ± 24
same,cell viability,[9],124 ± 14
O=C(O)[C@H](O)[C@@H](O)C(=O)O.c1cnc2cc3c(cc2n1)C1CNC[C@@H]3C1 [Varenicline Tartrate],cell viability,[1],169.5 ± 0.68
same,cell viability,[2],128
same,cell viability,[3],131 ± 5.6
same,cell viability,[4],138
same,cell viability,[5],128.8 ± 0.16
same,cell viability,[6],153
same,cell viability,[7],99.9 ± 8.8
same,cell viability,[8],106 ± 5.1
same,cell viability,[9],158 ± 25
N=C(NCCCCCCNC(=N)NC(=N)Nc1ccc(Cl)cc1)NC(=N)Nc1ccc(Cl)cc1 [Chlorhexidine digluconate],cell viability,[1],77.9 ± 12
same,cell viability,[2],118
same,cell viability,[3],60.1 ± 19
same,cell viability,[4],76
same,cell viability,[5],68.6 ± 2
same,cell viability,[6],112
same,cell viability,[7],98.5 ± 24
same,cell viability,[8],48.8 ± 1.5
same,cell viability,[9],103 ± 6
Cc1ccc2c(Cl)cc(Cl)c(O)c2n1 [Chlorquinaldol],cell viability,[1],102 ± 27
same,cell viability,[2],109
same,cell viability,[3],31.6 ± 15
same,cell viability,[4],52.7
same,cell viability,[5],105 ± 17
same,cell viability,[6],105
same,cell viability,[7],69.6 ± 16
same,cell viability,[8],94.2 ± 31
same,cell viability,[9],94 ± 5.7
Oc1ccc(C2CNCCc3c2cc(O)c(O)c3Cl)cc1 (stereo not given) [Fenoldopam],cell viability,[1],125 ± 16
same,cell viability,[2],101
same,cell viability,[3],107 ± 8.1
same,cell viability,[4],101
same,cell viability,[5],90.4 ± 2.4
same,cell viability,[6],124
same,cell viability,[7],110.5 ± 0.48
same,cell viability,[8],96.8 ± 13
same,cell viability,[9],126 ± 9.5
CN(N=O)C(=O)NC1C(O)OC(CO)C(O)C1O (stereo not given) [Streptozocin],cell viability,[1],105 ± 4.3
same,cell viability,[2],123
same,cell viability,[3],104 ± 6.3
same,cell viability,[4],99.5
same,cell viability,[5],89.38 ± 0.52
same,cell viability,[6],113
same,cell viability,[7],83.17 ± 0.58
same,cell viability,[8],85 ± 16
same,cell viability,[9],123.9 ± 1.1
CC(CCC(=O)O)C1CCC2C3C(O)CC4CC(O)CCC4(C)C3CCC12C (stereo not given) [Ursodiol],cell viability,[1],90.9 ± 70
same,cell viability,[2],150
same,cell viability,[3],100.8 ± 0.88
same,cell viability,[4],95.2
same,cell viability,[5],126 ± 9.4
same,cell viability,[6],124
same,cell viability,[7],89.82 ± 0.32
same,cell viability,[8],111 ± 9.3
same,cell viability,[9],155 ± 12
CC1(C)CCC(C)(C)c2cc(NC(=O)c3ccc(C(=O)O)cc3)ccc21 [Tamibarotene],cell viability,[1],108 ± 22
same,cell viability,[2],63.1
same,cell viability,[3],65.6 ± 45
same,cell viability,[4],95.9
same,cell viability,[5],73.8 ± 30
same,cell viability,[6],77.1
same,cell viability,[7],124 ± 10
same,cell viability,[8],98.1 ± 28
same,cell viability,[9],121 ± 9.1
CC1OC(n2cc(F)c(=O)[nH]c2=O)C(O)C1O (stereo not given) [Doxifluridine],cell viability,[1],67.1 ± 35
same,cell viability,[2],152
same,cell viability,[3],89.8 ± 12
same,cell viability,[4],110
same,cell viability,[5],104 ± 7.4
same,cell viability,[6],148
same,cell viability,[7],93 ± 19
same,cell viability,[8],102 ± 19
same,cell viability,[9],175.4 ± 0.91
CC(=O)Oc1ccc(C(c2ccc(OC(C)=O)cc2)c2ccccn2)cc1 [Bisacodyl],cell viability,[1],53.2 ± 14
same,cell viability,[2],130
same,cell viability,[3],30.9 ± 6.2
same,cell viability,[4],50.3
same,cell viability,[5],184 ± 16
same,cell viability,[6],70.9
same,cell viability,[7],80.9 ± 17
same,cell viability,[8],111 ± 43
same,cell viability,[9],76.5 ± 1.4
CN(C)CCCC1(c2ccc(F)cc2)OCc2cc(C#N)ccc21.O=C(O)C(=O)O (stereo not given) [Escitalopram Oxalate],cell viability,[1],99.8 ± 9.9
same,cell viability,[2],114
same,cell viability,[3],97.3 ± 12
same,cell viability,[4],86.2
same,cell viability,[5],93.6 ± 18
same,cell viability,[6],128
same,cell viability,[7],90.9 ± 5.2
same,cell viability,[8],87.5 ± 5.9
same,cell viability,[9],157 ± 21
